This note sets out measurements from PubChem BioAssay.

Experiment [1] is described as follows: enhancers of glutamate uptake in motor neurons, MN-1 cell line (AID 1612).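 Further: tested at 1 µM final; 0% = mean of DMSO vehicle wells on each plate; positive means more glutamate uptake than control and negative means less.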 To be noted: MN-1 motor neuron cells, stronger effect = higher value.
A short description of experiment [2]: reducers of polyQ inclusions in PC12 cells, cell-based, NGF-treated PC12, GFPQ80 (AID 1614).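 Further: lower means fewer inclusions and 0 means no inclusions at all.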 Particulars: PC12 NGF-treated GFP-polyQ80 inclusion reduction.
Experiment [3] in a line: suppressors of polyglutamine aggregation in yeast, 75Q-TubH (AID 1616). To be noted: S. cerevisiae 75Q-TubH polyglutamine aggregation suppression; stronger effect = higher value.
Experiment [4] is described as follows: protection against mutant huntingtin cytotoxicity, PC12 cells, LDH release (AID 1610). To be noted: PC12 mutant huntingtin toxicity, final LDH at 4 uM, stronger effect = lower value.
The nature of experiment [5]: hESC survival regulators, cell-based (AID 493140).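 Further: cells exposed to compounds for four days before counting.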 To be noted: human embryonic stem cell survival screen; stronger effect = higher value.
Experiment [6] in a line: circadian clock period modulators, cell-based, LOPAC library, luminescence reporter (AID 2774).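 Further: values are relative to mean of DMSO wells on each plate.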 To be noted: circadian reporter cells, at 7 µM, actives lie on both sides.

“And” between values parts separate entries of the source, which are not always exact repeats. Identical values can stand only once. Records with an inconclusive call do not appear. The source made the active and inactive calls. How the calls were made is not given here.

For `N[C@@H](CCC(=O)N[C@@H](CS)C(=O)NCC(=O)O)C(=O)O`, the glutamate uptake change in experiment [1] worked out at 13.8%. This compound yielded an inclusion score in experiment [2] of 2. The compound further yielded an aggregation suppression score in experiment [3] of 1.61.

With `O=C(N[C@H](CO)[C@H](O)c1ccc([N+](=O)[O-])cc1)C(Cl)Cl`, the glutamate uptake change in experiment [1] came out at 7.27%. The same compound registered an inclusion score in experiment [2] of 2. Further, in experiment [3], the aggregation suppression score was found to be 1.2.

Take `O=C(CCBr)N1CCN(C(=O)CCBr)CC1`: the glutamate uptake change in experiment [1] stood at 17.8%. The compound further displayed an inclusion score in experiment [2] of 2. In experiment [3], this compound came in with an aggregation suppression score of 0.931.

With `Nc1c(Br)cc(Br)cc1CNC1CCC(O)CC1` (stereo not drawn), the normalised LDH release in experiment [4] amounted to 0.856. For the same compound, the glutamate uptake change in experiment [1] was found to be 5.04%. The compound also gave an inclusion score in experiment [2] of 2. Besides, the aggregation suppression score in experiment [3] stood at 1.15. Moreover, in experiment [5], the survival was 4.58 (inactive).

On to `CCCOc1ccc2nc(NC(=O)OC)[nH]c2c1`, for which, in experiment [1], the glutamate uptake change was -36.6%. In addition, in experiment [2], the inclusion score was 2. This compound also returned an aggregation suppression score in experiment [3] of 0.918.

For the compound `CCC(=O)c1c(O)cc(O)cc1O`, the glutamate uptake change in experiment [1] is -10.7%. Also, the inclusion score in experiment [2] was determined as 2. This compound displayed an aggregation suppression score in experiment [3] of 1.29.

For the compound `CC(=O)Nc1ccccc1`, the glutamate uptake change in experiment [1] was 3.38% and -12.1%. In experiment [2], this compound gave an inclusion score of 2. For the same compound, the aggregation suppression score in experiment [3] is 1.6 and 1.51.

`N[C@@H](Cc1ccc(O)c(O)c1)C(=O)O`: the glutamate uptake change in experiment [1] was -2.7%. For the same compound, in experiment [2], the inclusion score was determined as 2. This compound also came in with an aggregation suppression score in experiment [3] of 1.67. Moreover, in experiment [6], the period change is 0.105 h (inactive). Moreover, the survival in experiment [5] was 9.67 (inactive).

Regarding `Cc1cc(C(C)(C)C)cc(C)c1CC1=NCCN1`, the glutamate uptake change in experiment [1] was 16.9%. This compound returned an inclusion score in experiment [2] of 2. Moreover, in experiment [3], the aggregation suppression score is 1.86. In addition, the period change in experiment [6] is 0.03 h (inactive). Besides, in experiment [5], the survival is 6.75 (inactive).

With `CN(C)[C@@H]1C(=O)C(C(N)=O)=C(O)[C@@]2(O)C(=O)C3=C(O)c4c(O)ccc(Cl)c4[C@@H](O)[C@H]3C[C@@H]12`, the glutamate uptake change in experiment [1] stood at 0.55%. This compound gave an inclusion score in experiment [2] of 0. The same compound displayed an aggregation suppression score in experiment [3] of 0.533. Also, in experiment [6], the period change was 0.065 h (inactive). Moreover, in experiment [5], the survival is 2.92 (inactive).

Turning to `CCCOc1ccccc1-c1nc2n[nH]nc2c(=O)[nH]1`, in experiment [1], the glutamate uptake change is -4.8%. Besides, the inclusion score in experiment [2] was determined as 2. For the same compound, the aggregation suppression score in experiment [3] came to 1.1. Also, the period change in experiment [6] was -0.2 h (inactive). In addition, in experiment [5], the survival was 9.92 (inactive).

Take `C[N+]1(CCCCC[N+]2(C)CCCC2)CCCC1`: the glutamate uptake change in experiment [1] was determined as 1.85%. This compound returned an inclusion score in experiment [2] of 2. Moreover, the aggregation suppression score in experiment [3] turned out to be 1.31. Also, the period change in experiment [6] was 0.04 h (inactive). Moreover, the survival in experiment [5] is 22.2 (inactive).

For the compound `CCO/C([O-])=N/c1c[n+](N2CCOCC2)no1`, the glutamate uptake change in experiment [1] is 3.92%. This compound also registered an inclusion score in experiment [2] of 2. The same compound had an aggregation suppression score in experiment [3] of 1.23. Moreover, the period change in experiment [6] was 0.065 h (inactive). The survival in experiment [5] is 4.75 (inactive).

In the case of `C=CCc1ccccc1OCC(O)CNC(C)C` (stereo not drawn), the glutamate uptake change in experiment [1] is -6.27%. Further, the inclusion score in experiment [2] turned out to be 2. In addition, the aggregation suppression score in experiment [3] is 1.42. Moreover, the period change in experiment [6] is 0.15 h (inactive). Further, the survival in experiment [5] is 7.25 (inactive).

Regarding `Cc1cc(C(C)(C)C)c(O)c(C)c1CC1=NCCN1`, the glutamate uptake change in experiment [1] was -22.6%. Further, the inclusion score in experiment [2] came out at 2. Besides, the aggregation suppression score in experiment [3] turned out to be 1.13. Besides, the period change in experiment [6] was -0.09 h (inactive). In addition, in experiment [5], the survival is 18.8 (inactive).

On to `C[N+](C)(C)CCCCCC[N+](C)(C)C`, for which the glutamate uptake change in experiment [1] stood at 11.7%. The same compound came in with an inclusion score in experiment [2] of 2. This compound also showed an aggregation suppression score in experiment [3] of 1.28. Moreover, the period change in experiment [6] was -0.005 hour (inactive) and -0.2 hour (inactive). The survival in experiment [5] was 12.8 (inactive).

Regarding `NNc1nncc2ccccc12`, the glutamate uptake change in experiment [1] came to 4.84%. The inclusion score in experiment [2] was 2. The aggregation suppression score in experiment [3] came out at 1.4. The period change in experiment [6] was 0.12 h (inactive). For the same compound, the survival in experiment [5] was 18.2 (inactive).

In the case of `COCCc1ccc(OCC(O)CNC(C)C)cc1` (stereo not drawn), in experiment [1], the glutamate uptake change is -0.51%. The compound also displayed an inclusion score in experiment [2] of 2. In addition, the aggregation suppression score in experiment [3] came to 0.579. Moreover, the period change in experiment [6] was 0.045 h (inactive). For the same compound, the survival in experiment [5] was 15.4 (inactive).

As for `NCCCCCC(=O)O`, the glutamate uptake change in experiment [1] is -5.97%. This compound also had an inclusion score in experiment [2] of 2. The aggregation suppression score in experiment [3] was 1.27. Moreover, the period change in experiment [6] was 0.065 h (inactive). Besides, the survival in experiment [5] was 2 (inactive).

Regarding `COc1ccc2[nH]cc(CCNC(C)=O)c2c1`, in experiment [1], the glutamate uptake change is 7.67%. In addition, the inclusion score in experiment [2] turned out to be 2. Besides, in experiment [3], the aggregation suppression score came out at 1.76. In addition, the period change in experiment [6] was -0.21 h (inactive). In addition, in experiment [5], the survival was 15.4 (inactive).

Regarding `CC(=O)OCC1=C(C(=O)O)N2C(=O)[C@@H](NC(=O)Cc3cccs3)[C@H]2SC1`, in experiment [1], the glutamate uptake change was determined as 0.12%. In experiment [2], this compound returned an inclusion score of 2. The same compound showed an aggregation suppression score in experiment [3] of 1.47. Besides, in experiment [6], the period change is 0.04 h (inactive). Besides, the survival in experiment [5] is 7.08 (inactive).

As to `CCC1(C)CC(=O)NC1=O` (stereo not drawn), the glutamate uptake change in experiment [1] is -2.95%. The inclusion score in experiment [2] came out at 2. The compound also returned an aggregation suppression score in experiment [3] of 1.06. Moreover, in experiment [6], the period change is 0.01 h (inactive). Also, the survival in experiment [5] is 28.8 (inactive).

As to `Cc1nnc(SCC2=C(C(=O)O)N3C(=O)[C@@H](NC(=O)Cn4cnnn4)[C@H]3SC2)s1`, in experiment [1], the glutamate uptake change came out at 0.76%. The same compound registered an inclusion score in experiment [2] of 2. The aggregation suppression score in experiment [3] was determined as 1.05. Besides, the period change in experiment [6] was -0.065 h (inactive). The survival in experiment [5] was 2.58 (inactive).

Consider `CN1Cc2c(N)cccc2C(c2ccccc2)C1` (stereo not drawn), for which the glutamate uptake change in experiment [1] was -14.3%. This compound gave an inclusion score in experiment [2] of 2. The compound also returned an aggregation suppression score in experiment [3] of 1.65. The period change in experiment [6] is -0.06 h (inactive). Also, in experiment [5], the survival was 19.8 (inactive).

For the compound `O=C1NCC2(CCN(CCc3ccccc3)CC2)O1`, in experiment [1], the glutamate uptake change was -8.17%. Also, the inclusion score in experiment [2] came to 2. Further, the aggregation suppression score in experiment [3] worked out at 1.64. The period change in experiment [6] was 0 h (inactive). In experiment [5], the survival is 18.8 (inactive).

As for `CCN(CC)CCNC(=O)c1cc(Cl)c(N)cc1OC`, in experiment [1], the glutamate uptake change was -0.01%. The inclusion score in experiment [2] turned out to be 2. In experiment [3], the aggregation suppression score stood at 1.2. Besides, the period change in experiment [6] was -0.015 h (inactive). In experiment [5], the survival was 14.7 (inactive).

As for `CCn1cc(C(=O)O)c(=O)c2cc3c(cc21)OCO3`, the glutamate uptake change in experiment [1] worked out at 5.71%. In addition, in experiment [2], the inclusion score was 2. The aggregation suppression score in experiment [3] worked out at 1.09. In addition, the period change in experiment [6] was 0.16 h (inactive). The survival in experiment [5] is 33.2 (inactive).

Turning to `CCCN(CCC)C(=O)C(CCC(=O)O)NC(=O)c1ccccc1` (stereo not drawn), the glutamate uptake change in experiment [1] was 11.9%. The inclusion score in experiment [2] was 1. The aggregation suppression score in experiment [3] turned out to be 1.2. Further, in experiment [6], the period change was 0.02 h (inactive). The survival in experiment [5] was 19.6 (inactive).

Consider `C[C@](N)(Cc1ccc(O)c(O)c1)C(=O)O`, for which the glutamate uptake change in experiment [1] stood at 33%. For the same compound, the inclusion score in experiment [2] amounted to 2. In experiment [3], this compound gave an aggregation suppression score of 1.39. Besides, the period change in experiment [6] is -0.07 h (inactive). Moreover, the survival in experiment [5] was 3.58 (inactive).

Consider `Cc1cccc(C)c1OCC(C)N` (stereo not drawn), for which the glutamate uptake change in experiment [1] amounted to 6.77%. For the same compound, the inclusion score in experiment [2] came to 2. The aggregation suppression score in experiment [3] was 1.44. Further, the period change in experiment [6] is 0.025 h (inactive). The survival in experiment [5] was 21.7 (inactive).

For the compound `Nc1ccc(S(=O)(=O)Nc2ccnn2-c2ccccc2)cc1`, the glutamate uptake change in experiment [1] stood at 16.6%. In experiment [2], the inclusion score was found to be 2. Also, the aggregation suppression score in experiment [3] worked out at 0.956. For the same compound, the period change in experiment [6] is 0.065 h (inactive). The survival in experiment [5] was 28 (inactive).

Take `CN1CCC(=C2c3ccccc3CC(=O)c3sccc32)CC1`: the glutamate uptake change in experiment [1] was 0.39%. This compound also returned an inclusion score in experiment [2] of 2. The compound further showed an aggregation suppression score in experiment [3] of 1.2. In addition, the period change in experiment [6] was -0.04 h (inactive). The survival in experiment [5] was 5.83 (inactive).
